PubChem BioAssay AID1159580 (chemical genetic matrix, 2015)
The whole screen tested about 5,500 compounds, of which about 2,000 (36%) were called active. Another 18% or so got no clear call; they are omitted. No stated cut-off is given here; in the data, active means normalized growth mostly below about 0.91 (no sharp cut-off); inconclusive means no clear call, values can overlap the other calls; inactive means mostly above about 0.92. This is one part of the list.

Experiment: chemical genetic growth profiling, strain panel (AID 1159580);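 further: tested at 20 µM; growth read once vehicle control cultures reached saturation at 30 °C; 1 = growth at the plate median or of vehicle wells; lower values mean less growth of the strain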
Details: growth OD

Measured: normalized growth

CN[C@H](CC(=O)O)C(=O)O
inactive: S. cerevisiae deletion strains, locus YJR066W, strain TOR1, hits give low values 0.949 | S. cerevisiae deletion strains, locus YJR075W, strain HOC1, hits give low values 0.988 | S. cerevisiae deletion strains, locus YKL009W, strain mrt4, hits give low values 0.938 | S. cerevisiae deletion strains, locus YKL068W, hits give low values 1.01 | S. cerevisiae deletion strains, locus YKL085W, strain MDH1 (second series), hits give low values 1.01 | S. cerevisiae deletion strains, locus YKL085W, strain MDH1, hits give low values 1.01 | S. cerevisiae deletion strains, locus YKL160W, strain elf1, hits give low values 1.02 | S. cerevisiae deletion strains, locus YKL190W, strain CNB1, hits give low values 0.999 | S. cerevisiae deletion strains, locus YKR001C, strain vps1, hits give low values 0.989 | S. cerevisiae deletion strains, locus YKR026C, strain gcn3, hits give low values 1.02 | S. cerevisiae deletion strains, locus YKR091W, strain srl3, hits give low values 1.02 | S. cerevisiae deletion strains, locus YLL001W, strain dnm1, hits give low values 1.03 | S. cerevisiae deletion strains, locus YLL026W, hits give low values 1.03 | S. cerevisiae deletion strains, locus YLL041C, strain sdh2, hits give low values 1.01 | S. cerevisiae deletion strains, locus YLR027C, strain aat2, hits give low values 1.03 | S. cerevisiae deletion strains, locus YLR039C, strain RIC1, hits give low values 0.962 | S. cerevisiae deletion strains, locus YLR058C, strain SHM2, hits give low values 0.989 | S. cerevisiae deletion strains, locus YLR102C, strain apc9, hits give low values 0.989 | S. cerevisiae deletion strains, locus YLR113W, strain HOG1, hits give low values 1.07 | S. cerevisiae deletion strains, locus YLR221C, strain rsa3, hits give low values 1 | S. cerevisiae deletion strains, locus YLR258W, strain gsy2, hits give low values 1.02 | S. cerevisiae deletion strains, locus YLR262C, strain YPT6 (second series), hits give low values 1.01 | S. cerevisiae deletion strains, locus YLR262C, strain YPT6, hits give low values 0.936 | S. cerevisiae deletion strains, locus YLR268W, strain sec22, hits give low values 0.991 | S. cerevisiae deletion strains, locus YLR320W, strain mms22, hits give low values 0.992 | S. cerevisiae deletion strains, locus YLR330W, strain CHS5, hits give low values 0.991 | S. cerevisiae deletion strains, locus YLR342W, strain FKS1 (second series), hits give low values 0.983 | S. cerevisiae deletion strains, locus YLR342W, strain FKS1, hits give low values 1.02 | S. cerevisiae deletion strains, locus YLR357W, strain rsc2, hits give low values 0.995 | S. cerevisiae deletion strains, locus YLR370C, strain arc18, hits give low values 1.02 | S. cerevisiae deletion strains, locus YLR371W, strain rom2, hits give low values 0.997 | S. cerevisiae deletion strains, locus YLR384C, strain iki3, hits give low values 1.03 | S. cerevisiae deletion strains, locus YLR418C, strain cdc73, hits give low values 0.947 | S. cerevisiae deletion strains, locus YML016C, strain PPZ1, hits give low values 0.989 | S. cerevisiae deletion strains, locus YML032C, strain rad52, hits give low values 0.964 | S. cerevisiae deletion strains, locus YML120C, strain ndi1, hits give low values 1.03 | S. cerevisiae deletion strains, locus YML124C, strain tub3, hits give low values 0.99 | S. cerevisiae deletion strains, locus YMR058W, strain fet3, hits give low values 1.01 | S. cerevisiae deletion strains, locus YMR078C, strain ctf18, hits give low values 0.98 | S. cerevisiae deletion strains, locus YMR125W, strain sto1, hits give low values 1.08 | S. cerevisiae deletion strains, locus YMR129W, hits give low values 1.01 | S. cerevisiae deletion strains, locus YMR205C, strain PFK2, hits give low values 1.03 | S. cerevisiae deletion strains, locus YMR223W, strain ubp8, hits give low values 0.937 | S. cerevisiae deletion strains, locus YMR231W, strain pep5, hits give low values 0.998 | S. cerevisiae deletion strains, locus YMR307W, strain GAS1, hits give low values 0.89 | S. cerevisiae deletion strains, locus YNL067W, strain RPL9B, hits give low values 1.02 | S. cerevisiae deletion strains, locus YNL071W, strain lat1, hits give low values 1.02 | S. cerevisiae deletion strains, locus YNL153C, strain GIM3, hits give low values 1.03 | S. cerevisiae deletion strains, locus YNL183C, strain NPR1, hits give low values 0.992 | S. cerevisiae deletion strains, locus YNL209W, strain ssb2, hits give low values 1.01 | S. cerevisiae deletion strains, locus YNL233W, strain BNI4, hits give low values 1.01 | S. cerevisiae deletion strains, locus YNL248C, strain rpa49, hits give low values 0.98 | S. cerevisiae deletion strains, locus YNL250W, strain rad50, hits give low values 0.941 | S. cerevisiae deletion strains, locus YNL271C, strain bni1, hits give low values 0.977 | S. cerevisiae deletion strains, locus YNL298W, strain CLA4, hits give low values 0.972 | S. cerevisiae deletion strains, locus YNL307C, strain MCK1, hits give low values 0.976 | S. cerevisiae deletion strains, locus YNL322C, strain KRE1 (second series), hits give low values 1.03 | S. cerevisiae deletion strains, locus YNR049C, strain mso1, hits give low values 1.02 | S. cerevisiae deletion strains, locus YNR052C, strain pop2, hits give low values 0.978 | S. cerevisiae deletion strains, locus YOL006C, strain TOP1, hits give low values 1.06 | S. cerevisiae deletion strains, locus YOL012C, strain htz1 0.629 | S. cerevisiae deletion strains, locus YOL147C, strain pex11, hits give low values 0.984 | S. cerevisiae deletion strains, locus YOR001W, strain rrp6, hits give low values 1.02 | S. cerevisiae deletion strains, locus YOR061W, strain CKA2, hits give low values 0.994 | S. cerevisiae deletion strains, locus YOR069W, strain VPS5, hits give low values 0.991 | S. cerevisiae deletion strains, locus YOR070C, strain gyp1, hits give low values 1.01 | S. cerevisiae deletion strains, locus YOR080W, strain dia2, hits give low values 1.03 | S. cerevisiae deletion strains, locus YOR083W, strain WHI5, hits give low values 1.02 | S. cerevisiae deletion strains, locus YOR106W, strain vam3, hits give low values 1.01 | S. cerevisiae deletion strains, locus YOR136W, strain idh2, hits give low values 0.991 | S. cerevisiae deletion strains, locus YOR144C, strain elg1, hits give low values 0.99 | S. cerevisiae deletion strains, locus YOR184W, strain ser1, hits give low values 0.936 | S. cerevisiae deletion strains, locus YOR231W, strain MKK1, hits give low values 1.1 | S. cerevisiae deletion strains, locus YOR265W, strain rbl2, hits give low values 1.03 | S. cerevisiae deletion strains, locus YOR270C, strain vph1, hits give low values 1 | S. cerevisiae deletion strains, locus YOR290C, strain snf2, hits give low values 1.01 | S. cerevisiae deletion strains, locus YOR316C, strain cot1, hits give low values 0.991 | S. cerevisiae deletion strains, locus YPL051W, strain arl3, hits give low values 1.02 | S. cerevisiae deletion strains, locus YPL078C, strain atp4, hits give low values 0.989 | S. cerevisiae deletion strains, locus YPL106C, strain sse1, hits give low values 1.04 | S. cerevisiae deletion strains, locus YPL240C, strain hsp82, hits give low values 1.04 | S. cerevisiae deletion strains, locus YPL256C, strain CLN2, hits give low values 1.06 | S. cerevisiae deletion strains, locus YPR119W, strain clb2, hits give low values 0.987 | S. cerevisiae deletion strains, locus YPR141C, strain kar3, hits give low values 0.985 | S. cerevisiae deletion strains, locus YPR163C, strain tif3, hits give low values 0.995 | S. cerevisiae deletion strains, locus YPR167C, strain met16, hits give low values 0.981 | S. cerevisiae deletion strains, strain wtn01, hits give low values 0.963 | S. cerevisiae strains, strain wild type, hits give low values 0.995
